From article PMC4053984, “DNA binding specificities of the long zinc-finger recombination protein PRDM9”

biological target: PRDM9Cst (Mus musculus (CAST/EiJ)); test: competition EMSA; competition against biotin-labeled 75-bp Hlx1 B6 oligo; 10 mM Tris pH 7.5, 50 mM KCl, 1 mM DTT, 50 ng/ul poly(dI/dC), 0.05% NP-40, crude E. coli extract 3 ul in 20 ul; 1 h with unlabeled competitor, then 4 h with biotin-labeled 75-bp Hlx1; temperature not stated; high values mean tight binding; settings: tags: N-terminal His tag (pBAD/HisB); dsDNA, one strand shown
Sequence (chain, as listed by the source): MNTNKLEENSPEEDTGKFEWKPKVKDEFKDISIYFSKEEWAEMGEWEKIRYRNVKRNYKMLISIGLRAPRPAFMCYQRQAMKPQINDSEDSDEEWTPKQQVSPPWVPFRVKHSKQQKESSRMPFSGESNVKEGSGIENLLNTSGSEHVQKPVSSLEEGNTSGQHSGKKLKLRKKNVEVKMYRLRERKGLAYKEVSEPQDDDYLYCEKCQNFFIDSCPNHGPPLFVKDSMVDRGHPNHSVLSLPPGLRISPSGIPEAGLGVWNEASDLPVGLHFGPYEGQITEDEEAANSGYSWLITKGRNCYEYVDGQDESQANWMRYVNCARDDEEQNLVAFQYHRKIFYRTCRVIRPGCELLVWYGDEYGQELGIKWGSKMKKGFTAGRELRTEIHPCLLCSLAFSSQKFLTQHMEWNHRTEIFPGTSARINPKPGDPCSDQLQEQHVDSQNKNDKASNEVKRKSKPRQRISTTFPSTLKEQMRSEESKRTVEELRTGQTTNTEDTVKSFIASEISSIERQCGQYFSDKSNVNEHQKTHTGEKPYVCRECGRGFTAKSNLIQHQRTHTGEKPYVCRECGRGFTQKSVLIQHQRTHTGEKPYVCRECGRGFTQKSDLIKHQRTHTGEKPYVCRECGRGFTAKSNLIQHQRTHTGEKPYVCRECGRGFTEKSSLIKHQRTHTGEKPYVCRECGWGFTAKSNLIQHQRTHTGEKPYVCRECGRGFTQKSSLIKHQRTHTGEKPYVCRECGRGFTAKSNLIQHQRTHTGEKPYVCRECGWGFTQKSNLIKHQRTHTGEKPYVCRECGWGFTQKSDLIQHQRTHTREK

| Sequence | binding signal |
| --- | --- |
| ACAGTGTGCAGACTTGGACCCTGCCCTTTCTTT | -0.1 Bmut (0 = wild type, -1 = scrambled) |
| ATAGTGTGCAGACTTGGACCCTGCCTTTTCTTT | 0.15 Bmut (0 = wild type, -1 = scrambled) |
| ATAGTGTGCAGACTTGGACACTGCCCTTTCTTT | -0 Bmut (0 = wild type, -1 = scrambled) |
| ATAGTGTGCAGACTTGAACCCTGCCCTTTCTTT | 0.2 Bmut (0 = wild type, -1 = scrambled) |
| AAAGTGTGCAGACTTGGACCCTGCCCTTTCTTT | 0 Bmut (0 = wild type, -1 = scrambled) |
| ATAGTATGCAGACTTGGACCCTGCCCTTTCTTT | 0 Bmut (0 = wild type, -1 = scrambled) |
| ATAGTGTGCAGACCTGGACCCTGCCCTTTCTTT | 0 Bmut (0 = wild type, -1 = scrambled) |
| ATAGTGTTCAGACTTGGACCCTGCCCTTTCTTT | -0.4 Bmut (0 = wild type, -1 = scrambled) |
| ATAGTGTGCAGACTTGGACCCTGCACTTTCTTT | -0.1 Bmut (0 = wild type, -1 = scrambled) |
| ATAGTGTGCAGACTTGGACCCTGCCCTGTCTTT | 0.01 Bmut (0 = wild type, -1 = scrambled) |
| CTAGTGTGCAGACTTGGACCCTGCCCTTTCTTT | -0.1 Bmut (0 = wild type, -1 = scrambled) |
| ATAGTGTGCAGACTTGGGCCCTGCCCTTTCTTT | 0.3 Bmut (0 = wild type, -1 = scrambled) |
| ATAGTGTGCAGACTTGGACCCTGCCCTTTCGTT | 0.12 Bmut (0 = wild type, -1 = scrambled) |
| ATAGTGTGCAGACTAGGACCCTGCCCTTTCTTT | 0 Bmut (0 = wild type, -1 = scrambled) |
| ATAGTGTGCAGACTTTGACCCTGCCCTTTCTTT | 0 Bmut (0 = wild type, -1 = scrambled) |
| ATAGTGTGCAGACTTGGACCCTGCCCTTCCTTT | -0.1 Bmut (0 = wild type, -1 = scrambled) |

| Sequence | binding signal |
| --- | --- |
| ATAGTGTGCAGACTTGGACCATGCCCTTTCTTT | 0.07 Bmut (0 = wild type, -1 = scrambled) |
| ATAGTGTGCAGACTTGGACCCTGCCCTTTATTT | 0.05 Bmut (0 = wild type, -1 = scrambled) |
| ATAGTGTGCAGACTTGGACCCTGCCCTTTGTTT | -0 Bmut (0 = wild type, -1 = scrambled) |
| ATAGTGTGCAGATTTGGACCCTGCCCTTTCTTT | 0.1 Bmut (0 = wild type, -1 = scrambled) |
| ATAGTGTGCAGACTTGGACCCTGCCCTTTCCTT | 0.12 Bmut (0 = wild type, -1 = scrambled) |
| ATGGTGTGCAGACTTGGACCCTGCCCTTTCTTT | 0 Bmut (0 = wild type, -1 = scrambled) |
| ATAGTGTGCAGACTTGGACCCTGCCCTTTTTTT | 0.11 Bmut (0 = wild type, -1 = scrambled) |
| ATAGTGTGCAGACTTGGACCCTACCCTTTCTTT | 0.1 Bmut (0 = wild type, -1 = scrambled) |
| ATAGTGTGGAGACTTGGACCCTGCCCTTTCTTT | 0.1 Bmut (0 = wild type, -1 = scrambled) |
| ATAGTGTGTAGACTTGGACCCTGCCCTTTCTTT | 0 Bmut (0 = wild type, -1 = scrambled) |
| ATAGTGTGCAGACTTGGACCCTGCCCTTTCATT | 0.08 Bmut (0 = wild type, -1 = scrambled) |
| TTAGTGTGCAGACTTGGACCCTGCCCTTTCTTT | 0 Bmut (0 = wild type, -1 = scrambled) |
| ATAGTTTGCAGACTTGGACCCTGCCCTTTCTTT | -0.3 Bmut (0 = wild type, -1 = scrambled) |
| ATAGTGTGCAGACTTGGACCCTGCCCTTTCTGT | 0.09 Bmut (0 = wild type, -1 = scrambled) |
| ATAGTGTGCAGACTTGGACCCTGCCCTTTCTAT | 0.15 Bmut (0 = wild type, -1 = scrambled) |
